Screening results from PubChem BioAssay.
The full list was thinned out, with hits kept by preference.
Vaccinia inh – Vaccinia orthopox stage-specific inhibition; Vaccinia-infected cells, mCherry/Venus stage reporter fluorescence; active compounds read low; activity change (mCherry), % (concentration not given with the values); actives 0.01% (n = 89,000); in the data active = activity change below about -37%, passing the limit was not always enough; tested in A549 cells
Hits are given with their value; i = inactive.

SMILES | Vaccinia inh
COCC(=O)N1C[C@@H](C)[C@H](OC)CN(C)C(=O)c2ccc(NC(=O)NC(C)C)cc2OC[C@@H]1C | i
N#C[C@H]1[C@@H](c2ccccc2-c2cccc(F)c2)[C@H](CO)N1S(=O)(=O)c1cccc(F)c1 | i
CC(C)NC(=O)Nc1cccc2c1O[C@@H](CN(C)C(=O)NC(C)C)[C@@H](C)CN([C@H](C)CO)C2=O | i
CC(=O)N(C)C[C@H]1Oc2ncc(C#Cc3cccc(F)c3)cc2C(=O)N([C@@H](C)CO)C[C@@H]1C | i
CC(C)NC(=O)N(C)C[C@@H]1Oc2ccc(N(C)C)cc2C(=O)N([C@H](C)CO)C[C@@H]1C | i
CCS(=O)(=O)Nc1ccc2c(c1)C(=O)N(C)C[C@H](OC)[C@@H](C)CN(C(=O)C1CCC1)[C@@H](C)CO2 | i
C[C@@H]1CN([C@@H](C)CO)C(=O)c2cc(NS(=O)(=O)c3ccc(Cl)cc3)ccc2O[C@@H]1CN(C)CC1CC1 | i
CC(C)NC(=O)N(C)C[C@H]1Oc2ccc(NS(=O)(=O)c3ccc(F)cc3)cc2CC(=O)N([C@@H](C)CO)C[C@@H]1C | i
CCC(=O)N(C)C[C@@H]1Oc2cc(C#CC3CC3)ccc2S(=O)(=O)N([C@@H](C)CO)C[C@@H]1C | i
COc1cccc(CNC(=O)C[C@H]2C=C[C@@H](NC(C)=O)[C@H](CO)O2)c1 | i
C[C@H]1CN([C@@H](C)CO)C(=O)c2cc(-c3ccccc3F)cnc2O[C@H]1CN(C)C | i
COc1ccccc1NC(=O)Nc1ccc2c(c1)C(=O)N(C)C[C@H](OC)[C@H](C)CN[C@@H](C)CO2 | i
O=C(C[C@@H]1CC[C@H](NC(=O)CC2CC2)[C@@H](CO)O1)NCc1ccccc1 | i
C[C@H]1CN([C@@H](C)CO)C(=O)c2cccc(NC(=O)C3CC3)c2O[C@@H]1CN(C)C | i
CCCC(=O)Nc1ccc2c(c1)OC[C@@H](C)N(CCC(F)(F)F)C[C@H](C)[C@@H](OC)CN(C)C2=O | i
COc1ccc2c3c([nH]c2c1)[C@H](CO)N(C(=O)CN(C)C)CC31CN(C(=O)c2ccncc2)C1 | i
COc1ccc2c3c([nH]c2c1)[C@@H](CO)N(C(=O)C1CCC1)CC31CN(Cc2nccs2)C1 | i
COCC(=O)N1[C@@H]2CN(C(=O)Nc3ccccc3F)c3ccccc3[C@@H]2[C@@H]1CO | i
COCCN(C[C@H]1[C@H](c2ccccc2)[C@H](CO)N1C(C)=O)C(=O)c1ccncc1 | i
C[C@@H](O)C#Cc1ccc2c(c1)O[C@@H](CN(C)Cc1ccc(-c3ccccc3)cc1)[C@@H](C)CN([C@@H](C)CO)S2(=O)=O | -92
C[C@@H]1CN([C@@H](C)CO)C(=O)c2cc(C#Cc3cccc(F)c3)cnc2O[C@@H]1CN(C)C(=O)c1ccccc1F | i
CCCN1[C@@H]2Cn3c(ccc(-c4ccc(F)cc4)c3=O)[C@H]1[C@@H](C(=O)NCCOC)[C@@H]2CO | i
COCCNC(=O)C[C@H]1C[C@@H]2c3cc(NC(=O)c4ccc5c(c4)OCO5)ccc3O[C@@H]2[C@H](CO)O1 | i
Cc1noc(C)c1S(=O)(=O)Nc1ccc2c(c1)C(=O)N([C@@H](C)CO)C[C@@H](C)[C@H](CN(C)C(=O)Nc1ccc3c(c1)OCO3)OCCCC[C@@H](C)O2 | i
COc1ccc(S(=O)(=O)Nc2ccc3c(c2)CC(=O)N([C@H](C)CO)C[C@H](C)[C@H](CN(C)C(=O)NC2CCCCC2)O3)cc1 | i
SMILES | Vaccinia inh
COc1ccc2c3c([nH]c2c1)[C@@H](CO)N(C(=O)Nc1ccc(F)cc1)CC31CCN(CC2CC2)CC1 | i
OC[C@@H]1Nc2ccc(-c3ccccc3)cc2[C@H]2[C@@H]1CCN2Cc1ccc(F)cc1 | i
OC[C@@H]1Nc2ccc(-c3cccc(F)c3)cc2[C@@H]2[C@H]1CCN2Cc1ccc(F)cc1 | i
C[C@@H]1CN([C@@H](C)CO)C(=O)c2cc(NC(=O)CCN3CCOCC3)ccc2O[C@@H]1CN(C)S(=O)(=O)c1cn(C)cn1 | i
CC(=O)N(C)C[C@@H]1Oc2ncc(/C=C/c3ccccc3)cc2C(=O)N([C@H](C)CO)C[C@H]1C | i
Cc1ccc(NC(=O)C[C@H]2CC[C@H]3[C@@H](COc4ccc(NS(C)(=O)=O)cc4C(=O)N3C)O2)cc1 | i
C[C@@H]1CN([C@@H](C)CO)C(=O)c2cc(NC(=O)CCC(F)(F)F)ccc2O[C@@H]1CN(C)CC1CC1 | i
CC(C)NC(=O)NCC[C@H]1CC[C@H](NS(=O)(=O)c2ccccc2)[C@H](CO)O1 | i
C[C@@H]1CN([C@H](C)CO)S(=O)(=O)c2ccc(C#CCN(C)C)cc2O[C@@H]1CN(C)S(C)(=O)=O | i
C[C@H](CO)N1C[C@H](C)[C@H](CN(C)Cc2ccc(C(=O)O)cc2)Oc2ncc(C3=CCCCC3)cc2C1=O | i
C[C@@H]1CN([C@H](C)CO)C(=O)c2cc(C#CCN(C)C)cnc2O[C@H]1CN(C)Cc1ccc(C(=O)O)cc1 | i
CCS(=O)(=O)N1[C@@H](CO)[C@H](c2ccccc2)C12CN(C(=O)C1CC1)C2 | i
O=C(C[C@@H]1CC[C@H](NC(=O)c2ccc(F)cc2)[C@H](CO)O1)NCCc1ccncc1 | i
OC[C@H]1Nc2ccc(-c3ccccc3)cc2[C@H]2[C@@H]1CCN2Cc1ccc(F)cc1 | -50
Cc1noc(C)c1NC(=O)Nc1cccc2c1O[C@H](CN(C)C(=O)Nc1ccc3c(c1)OCO3)[C@H](C)CN([C@H](C)CO)C2=O | i
Cc1noc(C)c1NC(=O)N(C)C[C@@H]1Oc2ccc(NS(=O)(=O)c3ccccc3)cc2CC(=O)N([C@@H](C)CO)C[C@H]1C | i
C[C@H](CO)N1C[C@H](C)[C@@H](CN(C)Cc2ccccc2)Oc2cc(C#C[C@@H](C)O)ccc2S1(=O)=O | i
O=C(Nc1ccc(C(F)(F)F)cc1)Nc1ccc2c(c1)[C@H]1C[C@H](CC(=O)N3CCc4ccccc4C3)O[C@@H](CO)[C@H]1O2 | i
Cn1cnc(S(=O)(=O)N[C@H]2C=C[C@H](CC(=O)N3CCN(c4ccccc4)CC3)O[C@H]2CO)c1 | i
C[C@H]1CN([C@@H](C)CO)C(=O)c2cccc(NC(=O)c3ccc(-c4nccs4)cc3)c2O[C@@H]1CN(C)S(=O)(=O)c1cccs1 | i
CN(C)CC(=O)N1[C@H](C#N)[C@@H](c2ccccc2-c2cccc(C(=O)N(C)C)c2)[C@H]1CO | i
C[C@H](O)C#Cc1ccc2c(c1)O[C@H](CN(C)Cc1ccccc1)[C@@H](C)CN([C@@H](C)CO)S2(=O)=O | i
Cc1noc(C)c1S(=O)(=O)Nc1ccc2c(c1)CC(=O)N([C@@H](C)CO)C[C@@H](C)[C@H](CN(C)C(=O)Nc1cccc3ccccc13)O2 | i
CO[C@H]1CN(C)C(=O)c2cc(NS(=O)(=O)c3ccccc3F)ccc2OC[C@@H](C)NC[C@H]1C | i
O=C(Nc1ccc2c(c1)[C@@H]1C[C@@H](CC(=O)N3CCc4ccccc4C3)O[C@@H](CO)[C@@H]1O2)Nc1ccccc1F | -93
CN1c2ccc(Br)cc2[C@H]2[C@H](CCN2C(=O)C2CCC2)[C@H]1CO | i
CNC[C@@H]1Oc2ccc(NS(=O)(=O)c3c(C)noc3C)cc2CC(=O)N([C@H](C)CO)C[C@H]1C | i
CCC(=O)N[C@@H]1C=C[C@@H](CC(=O)NCc2ccc(OC)cc2)O[C@@H]1CO | i
CN1CCN(C(=O)C[C@H]2C[C@H]3c4cc(NC(=O)C5CCOCC5)ccc4O[C@H]3[C@@H](CO)O2)CC1 | i
O=C(Nc1ccc(C(F)(F)F)cc1)Nc1ccc2c(c1)[C@H]1C[C@@H](CC(=O)N3CCc4ccccc4C3)O[C@H](CO)[C@H]1O2 | i
